Screening results as filed in PubChem.
The list is not random: actives were taken first. Their share in the collection is about 21%.
Pf growth 48h: P. falciparum growth inhibition at 48 hours (one generation); P. falciparum luciferase growth in erythrocytes, 48 h; Potency, µM (series often up to 28.7 µM), actives largely listed as inhibitors; 310,000 compounds, 5.9% hits
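Read-out is firefly luciferase luminescence from an integrated reporter in P. falciparum, so falling signal marks reduced parasite growth. Infected erythrocytes were at 2% hematocrit and 0.1% parasitemia (final) in Albumax-supplemented RPMI 1640.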
Shiga inhibitor: inhibitors of Shiga toxin in Vero cells; 290,000 compounds, 9.2% hits; AID 2315; inhibition, % at 38.7 µM; Vero cells, Shiga toxin protein synthesis inhibition reporter; in the data active = inhibition mostly above about 28%, no sharp cut-off; inactive = mostly below about 43%
NS1 function inh: inhibitors of influenza NS1 protein function. Potency, µM (series often up to 46.1 µM). 270,000 compounds, 0.4% hits. AID 2326; calls by dose curve; note: actives are rising curves; nearly all actives have a fitted effect of over 50% in size
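Read-out: OD600 growth recovery of NS1-expressing budding yeast. Cells grown overnight at 30C in -URA glucose medium, washed, resuspended and diluted 1:100 in 2% galactose assay medium, pH 6.0. Same strain lacking NS1 served as positive control.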
Cycloheximide cs: affects cycloheximide protein synthesis inhibition readout, counter-screen | cell reporter, cycloheximide protein synthesis inhibition counterscreen | max response, % | 300,000 compounds, 12% hits | AID 2314; in the data active = max response mostly above about 13%, no sharp cut-off; inactive = mostly below about 14%; note: read at 38.3 µM for the half of the compounds with a filed dose
Sm TGR block: inhibitors of Schistosoma mansoni thioredoxin glutathione reductase. Q962Y6. purified TGR, DTNB reduction, TNB absorbance 405 nm. Potency, µM (top dose mostly 114 µM), actives largely listed as inhibitors. 360,000 compounds, 3% hits. AID 485364; note: nearly all actives have a fitted effect of over 60% in size
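Kinetic colorimetric format: TGR-catalysed, NADPH-driven DTNB reduction monitored via TNB absorbance. Enzyme dispensed at 20 nM; compound exposure 15 min at room temperature before reaction start.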
Pf growth 96h: inhibits malaria parasite growth, 96 h | P. falciparum luciferase reporter growth, 96 h | Potency, µM (highest dose often 28.7 µM), hits mostly inhibitors | 320,000 compounds, 6.9% hits
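Two-generation exposure (96 h) targets delayed-death phenotype. Reporter parasites carrying integrated firefly luciferase, in red cells at 2% hematocrit and 0.05% parasitemia final, kept at 37 C, 5% CO2; luminescence loss indicates inhibition.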
A number is an active result; i = inactive; ? = inconclusive; nt = no result given; [ ] = dose if it differs, or a comment. Unless noted, calls come from the whole dose curve; as a rule, active = well fitted curve in the direction sought with a large enough effect; inconclusive = small, poorly fitted or top-dose-only effect, or another doubt; inactive = no such curve, though single readings can be large; an effect the other way counts as inactive or inconclusive.

SMILES	Pf growth 48h	Shiga inhibitor	NS1 function inh	Cycloheximide cs	Sm TGR block	Pf growth 96h
C=CCn1c(SC(C)C(=O)NCCC2=CCCCC2)nc2ccccc2c1=O (centres undefined)	nt	i	i	i	i	13.1µM
Cc1ccc(N2CCN(C(=O)c3ccccc3F)CC2)c(C)c1	i	i	i	i	i	3.29µM
O=C(c1ccc([N+](=O)[O-])o1)N1CCc2ccccc2C1	?	i	i	i	i	5.22µM
Cc1cc(C(=O)N/N=C/c2ccc(OCc3ccccc3)cc2)c(C)o1	?	i	i	21.7	i	i
Clc1ccc(-c2nc3ccccn3c2CN2CCOCC2)cc1	?	25	i	21	i	i
CC(CCc1ccccc1)NCC(O)c1ccc(O)c(C(N)=O)c1 (centres undefined)	13µM	i	i	i	i	?
Cc1[nH]c2ccccc2c1-c1nc2ccccc2[nH]c1=O	i	64.2	i	i	i	i
Cc1cccnc1NC(=O)COc1ccc2oc3c(c2c1)CCCC3	?	28.0	i	29.2	i	?
O=C(N/N=C/c1ccc([N+](=O)[O-])s1)c1ccncc1	4.7µM	i	i	i	?	1.5µM
O=C(c1ccco1)N1CCN(S(=O)(=O)c2ccccc2[N+](=O)[O-])CC1	?	i	i	i	i	i
O=C(CN1C(=O)COc2ccc(S(=O)(=O)N3CCCC3)cc21)N1CCN(c2ccc(F)cc2)CC1	nt	nt	nt	nt	i	nt
CC(=O)c1sc(NC(=O)c2cccs2)nc1C	i[0.00184 µM]	i	i	i	i	i
CCOc1ccc(NC(=O)Cn2cc(S(=O)(=O)NC)c(S(=O)(=O)NC)c2)cc1	nt	nt	nt	nt	i	nt
CSCCC(=O)Nc1ccc(C(C)=O)cc1	i	i	i	27	i	i
COc1ccc(Br)cc1C(=O)Nc1ccc(Cc2ccncc2)cc1	?	i	i	i	i	?
COc1ccc(/C=N\N=C2/SC(CC(=O)O)C(=O)N2c2ccc(O)cc2)cc1 (centres undefined)	i	i	i	i	i	i
Cc1cccc(NC(=O)c2ccc(N(C)C3CCCCC3)c([N+](=O)[O-])c2)n1	?	58	i	21	i	?
CCOC(=O)N1CCN(S(=O)(=O)c2ccc(C(=O)N(CCN(CC)CC)c3nc4ccc(C)cc4s3)cc2)CC1	i	i	i	23	i	i
O=C(Cn1nnc(-c2ccc3c(c2)OCO3)n1)N1CCOCC1	i	i	i	i	i	i
CCN(CC)S(=O)(=O)c1ccc(OC)c(NS(=O)(=O)Cc2ccccc2)c1	i	i	i	i	i	11.7µM
O=C(c1ccc(-c2ccccc2)cc1)N1CCCC1	i	i	i	i	i	i
COC(=O)CCSc1nc2sc3c(c2c(=O)n1Cc1ccccc1)CCC(C(C)(C)C)C3 (centres undefined)	nt	nt	nt	nt	i	nt
CCC(=O)Nc1ccc(C(=O)OCc2ccccc2Cl)cc1	nt	i	i	33.4	i	i
Cc1ccc(C(=O)O/N=C(\N)Cc2cccs2)c(Cl)c1	i	84.5	i	82.5	i	?
O=C(Nc1nnc(-c2ccccc2Cl)o1)c1cccnc1	i	58.2	i	18.9	i	i
SMILES	Pf growth 48h	Shiga inhibitor	NS1 function inh	Cycloheximide cs	Sm TGR block	Pf growth 96h
CC1(C)Cc2nc3nc(SCC(=O)Nc4ccccc4)nc(N)c3cc2CO1	i	i	i	i	i	i[5.75 µM]
CSc1ccccc1NC(=O)COc1ccc(S(=O)(=O)N2CCCC2)cc1	13µM	i	i	i	i	?
O=C(CN1CCCCCC1)Nc1ccc(Br)cc1	nt	i	i	24.4	i	?
CCN(CC)CCNC(=O)c1ccc(-c2nc(CN3CCc4ccccc43)c(C)o2)cc1	nt	nt	nt	nt	i	nt
COC(=O)Nc1nnc(COc2ccccc2)s1	i	i	i	i	i	i
Cc1cc(NCc2ccccn2)ccc1Br	i	73.8	i	34.1	i	i
Nc1c2c(nc3c1CCCC3)CCCC2 (tested in a mixture with another compound)	?	i	i	i	i	i
Cc1ccc(NC(=O)CN(C)C(=O)c2cccc(S(=O)(=O)N3CCc4ccccc43)c2)cc1	?	nt	nt	nt	i	?
COCCN(C(=O)CNC(=O)c1ccco1)C(C(=O)NC1CCCC1)c1cccc(OC)c1 (centres undefined)	i	i	i	i	i	i
COc1ccc(N2C(=O)C3C4C=CC(CC4)C3C2=O)c([N+](=O)[O-])c1 (centres undefined)	i	i	i	i	i	i
CC(NC(=O)/C=C/c1ccco1)c1nc2ccccc2n1Cc1c(Cl)cccc1Cl (centres undefined)	?	44.0	i	21.6	25.1µM	?
CCCCOc1ccc(C(=O)NNC(=S)NC(=O)CC)cc1	6.6µM	i	i	i	i	?
O=c1oc2cc(N=Cc3ccc4c(c3)OCO4)ccc2c2ccccc12	nt	nt	i	nt	nt	nt
CC(=O)c1cccc(NC(=O)c2ccc3c(c2)CCCC3)c1	i	56.8	i	53.3	i	i
COCCNC(=O)C(c1ccc(O)cc1)N(Cc1cccs1)C(=O)CCC(=O)Nc1ccccn1 (centres undefined)	i	i	i	i	i	i
Cc1ccc(NC(=O)c2ccc(=O)n(CC(=O)Nc3cc(C)cc(C)c3)n2)cc1	nt	nt	nt	nt	i	nt
COc1cccc(/C=C(\CC(=O)O)c2nc3ccccc3s2)c1	i	i	nt	i	i	i
Cc1ccc(OCC(=O)NCc2ccco2)cc1C	i	i	i[9.22 µM]	i	35.5µM	i
CC(C)(C)C1CCc2onc(C(=O)O)c2C1 (centres undefined)	i	i	i	i	i	i
